Here are results for six compounds from the supplement of paper PMC7411054.

Common to all, as to conditions: treatment time: 24 h
In assay [1] the test system is A549-ACTB-RAB5A. The experiment in a line: lowest phenotypically active concentration; higher = less potent. The essentials: (§1)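 The reporter lines, fifteen in total and built by gene editing in A549, HepG2 and WPMY1 cells, used BFP for segmentation alongside GFP and RFP/FusionRed markers. Each was treated at 0.3, 1, 3 or 9 µM for 24 h in four wells and then imaged live, with live-cell features normalised to solvent control wells. Deviation meant ≥3 of 4 wells beyond the 95th percentile of control Euclidean distances; reproducibility meant a median replicate Pearson correlation above the 95th percentile of non-replicates. Only conditions meeting both were scored as phenotypically active.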

For assay [2], the system named is A549-GM130-SQSTM1. Described as above. A digest of the protocol: as §1
The subject of assay [3] is HepG2-ACTB-RAB5A. Described as above. A digest of the protocol:
as §1

Assay [4] has as its system WPMY1-ACTB-RAB5A. The assay is described as above. The essentials: as §1
In assay [5] the test system is WPMY1-GM130-SQSTM1. The description is as above. A digest of the protocol: as §1
For assay [6], the system named is A549-ACTB-RAB5A. Put plainly: phenotypically active (imaging signature differs from DMSO and reproducible) at any of 0.3-9 uM (binary (1 = active, 0 = inactive)); higher = active. The essentials:
as §1

For another assay, the system named is A549-CANX-COX4. Described as above. The essentials: as §1
The subject of assay [7] is A549-GM130-SQSTM1. Described as above. The essentials: as §1
Another assay concerns A549-TP53BP1-CLTA. The description is as above. A digest of the protocol: as §1
Another assay relates to A549-TUBA1B-RELA. The description is as above. The essentials:
as §1

The test system of assay [8] is HepG2-ACTB-RAB5A. The description is as above. A digest of the protocol: as §1
In a further assay the test system is HepG2-CANX-COX4. The description is as above. A digest of the protocol: as §1
The subject of another assay is HepG2-GM130-SQSTM1. The description is as above. A digest of the protocol:
as §1

The next assay relates to HepG2-TP53BP1-CLTA. The assay is described as above. The essentials:
as §1

Another assay has as its system HepG2-TUBA1B-RELA. Described as above. The essentials:
as §1

Assay [9] concerns WPMY1-ACTB-RAB5A. The description is as above. A digest of the protocol: as §1
For a further assay, the system named is WPMY1-CANX-COX4. The description is as above. The essentials:
as §1

The subject of assay [10] is WPMY1-GM130-SQSTM1. The description is as above. The essentials: as §1
In the next assay the test system is WPMY1-TP53BP1-CLTA. Described as above. The essentials:
as §1

The subject of a further assay is WPMY1-TUBA1B-RELA. The description is as above. The essentials: as §1

In the case of `CN(C)CCCN1c2ccccc2CCc2ccc(Cl)cc21` [clomipramine], the “lowest phenotypically active concentration” value was determined as 3 µM in the assay on A549-ACTB-RAB5A [1]; 9 µM in the assay on A549-GM130-SQSTM1 [2]; 9 µM in the assay with HepG2-ACTB-RAB5A [3]; 9 µM in the assay on WPMY1-ACTB-RAB5A [4]; 9 µM in the assay on WPMY1-GM130-SQSTM1 [5]. Further, the phenotypically active was 1 (active) in the assay with A549-ACTB-RAB5A [6]; 0 (inactive) with A549-CANX-COX4; 1 (active) in the assay on A549-GM130-SQSTM1 [7]; 0 (inactive) in the assay with A549-TP53BP1-CLTA; 1 (active) in the assay with A549-TUBA1B-RELA; 1 (active) in the assay on HepG2-ACTB-RAB5A [8]. Further, the phenotypically active in the assay with HepG2-CANX-COX4 was 0 (inactive); in the assay with HepG2-GM130-SQSTM1, 0 (inactive); in the assay with HepG2-TP53BP1-CLTA it was 1 (active); in the assay on HepG2-TUBA1B-RELA, 1 (active); in the assay with WPMY1-ACTB-RAB5A [9] it was 1 (active); in the assay on WPMY1-CANX-COX4 it was 1 (active). The phenotypically active with WPMY1-GM130-SQSTM1 [10], in the assay on WPMY1-TP53BP1-CLTA and in the assay on WPMY1-TUBA1B-RELA was 1 (active) each time.

Turning to `c1ccc(CN(CC2=NCCN2)c2ccccc2)cc1` [antazoline], the figures for the “lowest phenotypically active concentration” value in the assay with A549-ACTB-RAB5A [1] and in the assay on A549-GM130-SQSTM1 [2] were 3 µM and 9 µM, respectively. Besides, the phenotypically active in the assay with A549-ACTB-RAB5A [6] is 1 (active); in the assay on A549-CANX-COX4, 0 (inactive); in the assay on A549-GM130-SQSTM1 [7] it was 1 (active); with A549-TP53BP1-CLTA, 0 (inactive); with A549-TUBA1B-RELA it was 1 (active); in the assay with HepG2-ACTB-RAB5A [8], 0 (inactive). Also, the phenotypically active in the assay with HepG2-CANX-COX4, in the assay on HepG2-GM130-SQSTM1, in the assay with HepG2-TP53BP1-CLTA, in the assay with HepG2-TUBA1B-RELA, with WPMY1-ACTB-RAB5A [9] and in the assay on WPMY1-CANX-COX4 was 0 (inactive) throughout. The phenotypically active in the assay on WPMY1-GM130-SQSTM1 [10], in the assay with WPMY1-TP53BP1-CLTA and in the assay on WPMY1-TUBA1B-RELA was 0 (inactive) throughout.

`CNCCCN1c2ccccc2CCc2ccccc21` [desipramine]: the “lowest phenotypically active concentration” value came to 9 µM in the assay with A549-ACTB-RAB5A [1]; 3 µM in the assay with A549-GM130-SQSTM1 [2]; 9 µM in the assay with HepG2-ACTB-RAB5A [3]; 9 µM in the assay with WPMY1-ACTB-RAB5A [4]; 9 µM with WPMY1-GM130-SQSTM1 [5]. Further, the phenotypically active in the assay on A549-ACTB-RAB5A [6] was 1 (active); in the assay on A549-CANX-COX4, 0 (inactive); in the assay with A549-GM130-SQSTM1 [7], 1 (active); in the assay with A549-TP53BP1-CLTA, 0 (inactive); in the assay with A549-TUBA1B-RELA, 1 (active); with HepG2-ACTB-RAB5A [8], 1 (active). Further, the phenotypically active was 0 (inactive) in the assay with HepG2-CANX-COX4; 0 (inactive) in the assay with HepG2-GM130-SQSTM1; 0 (inactive) in the assay with HepG2-TP53BP1-CLTA; 1 (active) with HepG2-TUBA1B-RELA; 1 (active) with WPMY1-ACTB-RAB5A [9]; 0 (inactive) in the assay on WPMY1-CANX-COX4. For the same compound, the phenotypically active is 1 (active) in the assay on WPMY1-GM130-SQSTM1 [10], 0 (inactive) with WPMY1-TP53BP1-CLTA and 1 (active) in the assay with WPMY1-TUBA1B-RELA.

Consider `Cc1c(O)cccc1C(=O)N[C@@H](CSc1ccccc1)[C@H](O)CN1C[C@H]2CCCC[C@H]2C[C@H]1C(=O)NC(C)(C)C` [nelfinavir], for which the “lowest phenotypically active concentration” value amounted to 9 µM with A549-ACTB-RAB5A [1]; 9 µM in the assay with A549-GM130-SQSTM1 [2]; 9 µM with HepG2-ACTB-RAB5A [3]; 3 µM in the assay with WPMY1-ACTB-RAB5A [4]; 3 µM in the assay on WPMY1-GM130-SQSTM1 [5]. In addition, the phenotypically active in the assay with A549-ACTB-RAB5A [6] was 1 (active); in the assay on A549-CANX-COX4 it was 0 (inactive); in the assay on A549-GM130-SQSTM1 [7], 1 (active); in the assay with A549-TP53BP1-CLTA, 0 (inactive); with A549-TUBA1B-RELA, 1 (active); in the assay on HepG2-ACTB-RAB5A [8], 1 (active). Besides, the phenotypically active is 1 (active) in the assay with HepG2-CANX-COX4; 1 (active) in the assay on HepG2-GM130-SQSTM1; 0 (inactive) in the assay on HepG2-TP53BP1-CLTA; 1 (active) in the assay with HepG2-TUBA1B-RELA; 1 (active) in the assay on WPMY1-ACTB-RAB5A [9]; 1 (active) with WPMY1-CANX-COX4. The results for the phenotypically active in the assay with WPMY1-GM130-SQSTM1 [10], in the assay with WPMY1-TP53BP1-CLTA and with WPMY1-TUBA1B-RELA were 1 (active), 0 (inactive) and 1 (active), respectively.

On to `COc1cc2c(cc1OCCCN1CCCC1)N=C(N)C21CCC1`, for which the “lowest phenotypically active concentration” value in the assay on A549-ACTB-RAB5A [1] and in the assay with A549-GM130-SQSTM1 [2] was 9 µM throughout. The phenotypically active with A549-ACTB-RAB5A [6] is 1 (active); in the assay with A549-CANX-COX4, 0 (inactive); in the assay on A549-GM130-SQSTM1 [7], 1 (active); in the assay with A549-TP53BP1-CLTA, 0 (inactive); in the assay with A549-TUBA1B-RELA it was 1 (active); with HepG2-ACTB-RAB5A [8] it was 0 (inactive). In addition, the phenotypically active with HepG2-CANX-COX4, in the assay with HepG2-GM130-SQSTM1, in the assay with HepG2-TP53BP1-CLTA, with HepG2-TUBA1B-RELA, in the assay with WPMY1-ACTB-RAB5A [9] and with WPMY1-CANX-COX4 was 0 (inactive) throughout. Besides, the phenotypically active in the assay with WPMY1-GM130-SQSTM1 [10], in the assay on WPMY1-TP53BP1-CLTA and in the assay with WPMY1-TUBA1B-RELA was 0 (inactive) each time.

As to `CN(C)CC(O)Cn1c2ccc(Br)cc2c2cc(Br)ccc21` (centres undefined) [Wiskostatin], the “lowest phenotypically active concentration” value with A549-ACTB-RAB5A [1] was 3 µM; in the assay on A549-GM130-SQSTM1 [2] it was 1 µM; in the assay on HepG2-ACTB-RAB5A [3], 3 µM; with WPMY1-ACTB-RAB5A [4], 3 µM; in the assay with WPMY1-GM130-SQSTM1 [5] it was 3 µM. Also, the phenotypically active is 1 (active) with A549-ACTB-RAB5A [6]; 0 (inactive) in the assay on A549-CANX-COX4; 1 (active) in the assay on A549-GM130-SQSTM1 [7]; 0 (inactive) with A549-TP53BP1-CLTA; 1 (active) with A549-TUBA1B-RELA; 1 (active) in the assay with HepG2-ACTB-RAB5A [8]. Also, the phenotypically active in the assay on HepG2-CANX-COX4, in the assay with HepG2-GM130-SQSTM1, in the assay with HepG2-TP53BP1-CLTA, in the assay on HepG2-TUBA1B-RELA, in the assay on WPMY1-ACTB-RAB5A [9] and with WPMY1-CANX-COX4 was 1 (active) throughout. Further, the phenotypically active in the assay with WPMY1-GM130-SQSTM1 [10], with WPMY1-TP53BP1-CLTA and in the assay with WPMY1-TUBA1B-RELA was 1 (active) each time.
